Assay results: ChEMBL document CHEMBL1201862, “PubChem BioAssay data set” (2004)
In all, about 400,000 compounds went through this assay and about 2,100 (0.53%) were called active. Inconclusive results (about 14%) are left out. How the calls were made is not given here. The sample as a whole holds a higher share of actives than the screen did.

Target: Ataxin-2 (Homo sapiens) (UniProt Q99700)
Experiment: qHTS for Inhibitors of ATXN expression.
Assay type: functional

Sequence of Ataxin-2 (Homo sapiens) (Q99700 whole entry): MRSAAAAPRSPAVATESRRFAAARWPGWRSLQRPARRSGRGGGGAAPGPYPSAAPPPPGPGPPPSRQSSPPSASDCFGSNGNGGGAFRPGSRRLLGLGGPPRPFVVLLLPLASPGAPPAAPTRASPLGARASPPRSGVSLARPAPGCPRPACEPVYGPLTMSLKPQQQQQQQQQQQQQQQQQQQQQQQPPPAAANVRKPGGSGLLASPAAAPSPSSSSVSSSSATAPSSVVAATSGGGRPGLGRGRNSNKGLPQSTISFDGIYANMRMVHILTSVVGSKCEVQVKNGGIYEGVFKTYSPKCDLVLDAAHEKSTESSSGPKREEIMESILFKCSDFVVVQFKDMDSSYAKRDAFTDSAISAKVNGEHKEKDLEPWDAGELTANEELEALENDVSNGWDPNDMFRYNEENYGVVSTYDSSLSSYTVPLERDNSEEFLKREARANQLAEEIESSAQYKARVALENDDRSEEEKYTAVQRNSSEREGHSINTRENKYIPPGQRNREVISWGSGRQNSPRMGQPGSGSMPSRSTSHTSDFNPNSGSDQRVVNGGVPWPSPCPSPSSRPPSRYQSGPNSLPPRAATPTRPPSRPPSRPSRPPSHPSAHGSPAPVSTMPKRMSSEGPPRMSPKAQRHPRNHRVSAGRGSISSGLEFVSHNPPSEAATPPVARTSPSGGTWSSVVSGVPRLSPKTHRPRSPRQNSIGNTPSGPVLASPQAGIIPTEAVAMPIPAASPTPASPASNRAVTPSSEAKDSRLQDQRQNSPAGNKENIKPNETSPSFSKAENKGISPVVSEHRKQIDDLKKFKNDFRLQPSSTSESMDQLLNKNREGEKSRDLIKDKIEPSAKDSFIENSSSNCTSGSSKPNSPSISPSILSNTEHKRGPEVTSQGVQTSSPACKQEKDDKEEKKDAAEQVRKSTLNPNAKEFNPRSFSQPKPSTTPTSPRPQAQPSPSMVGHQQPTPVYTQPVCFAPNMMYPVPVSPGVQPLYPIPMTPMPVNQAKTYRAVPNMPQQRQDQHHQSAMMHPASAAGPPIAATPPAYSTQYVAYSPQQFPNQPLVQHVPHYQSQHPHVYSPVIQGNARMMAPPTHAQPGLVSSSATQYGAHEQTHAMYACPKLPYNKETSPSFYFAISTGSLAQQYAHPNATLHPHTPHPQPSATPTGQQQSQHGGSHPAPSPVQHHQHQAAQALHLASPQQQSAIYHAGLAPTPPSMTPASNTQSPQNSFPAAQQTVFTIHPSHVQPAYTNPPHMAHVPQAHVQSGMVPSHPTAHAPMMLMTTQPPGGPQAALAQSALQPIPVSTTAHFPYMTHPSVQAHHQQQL

Row | SMILES | Potency
1 | COc1ccccc1/C=N/OC(=O)c1ccc(C)cc1 | inactive
2 | CC[C@H](C)/C=C/C1=CC2=C(Cl)C(=O)[C@@]3(C)OC(=O)C(C(=O)[C@H](C)[C@@H](C)O)=C3C2=CO1 | 11.9 µM (active)
3 | COc1ccc(OC)c(Nc2nc(NCc3ccco3)c3ccccc3n2)c1 | 39.8 µM (active)
4 | O=C(O)c1ccccc1N(Cc1ccccc1)C(=O)COc1ccccc1 | inactive
5 | O=[N+]([O-])c1ccc(C2NS(=O)(=O)N=C3CCCCCN32)cc1 (stereo not given) | inactive
6 | CC(=O)NC1C(=O)N(CCN2CCOCC2)c2ccc(C)cc21 (stereo not given) | inactive
7 | COc1ccc(C(=O)c2sc3nc(C)cc(-c4cccs4)c3c2N)cc1 | inactive
8 | CC(C)(C)CC(C)(C)NC1=Nc2cc(Cl)c(Cl)cc2NC12C[C@H]1CCC(=O)N3CC[C@@H](C2)[C@@H]13 (stereo not given in full) | 31.6 µM (active)
9 | O=C(N/N=C/c1ccc([N+](=O)[O-])o1)c1cc2ccccc2o1 | 10 µM (active)
10 | CC(C)(C)C(=O)NC(=S)Nc1ccc(C(F)(F)F)cc1 | inactive
11 | CCOC(=O)C1(CCOC)CCCCC1=O (stereo not given) | inactive
12 | CCc1c(C)c(C#N)c2nc3ccccc3n2c1S | inactive
13 | COc1ccc(C(=O)OCC(=O)c2c[nH]c3ccccc23)c(OC)c1 | inactive
14 | CCOC(=O)c1cc2c(=O)n3ccccc3nc2n(CC2CCCO2)/c1=N\C(=O)c1ccc(C(C)(C)C)cc1 (stereo not given) | inactive
15 | O=C(NCC1CCCCC1)c1ccc(Cl)c(S(=O)(=O)N2CCOCC2)c1 | inactive
16 | CC(C)OC(=O)c1ccc(NCc2cc(O)ccc2O)cc1 | 29.9 µM (active)
17 | Cc1nc(Cl)c(C(=O)NCc2ccccc2)c(C)c1Cl | inactive
18 | NC(=O)CC(NC(=O)Cc1cccc2ccccc12)c1ccc(NCCOc2ccccc2)c([N+](=O)[O-])c1 (stereo not given) | 17.8 µM (active)
19 | Cc1cc(Nc2cccc(Cl)c2)nc2ccc(NC(=O)COc3ccc(Cl)cc3)cc12 | inactive
20 | Oc1c(Cl)cc(Cl)cc1/C=N/c1nc[nH]n1 | inactive
21 | CCCCc1c(-c2ccccc2OC)ncn1CCc1cccc(Cl)c1 | 31.6 µM (active)
22 | Cn1c(C(=O)N2CCc3ccccc3C2)cc2c(=O)n3ccccc3nc21 | inactive
23 | COC(=O)Cc1csc(N/C=C2/C(=O)N(c3cccc(C(F)(F)F)c3)C(=O)c3ccccc32)n1 | inactive
24 | O=C(c1cc(Br)ccc1O)N1CCN(S(=O)(=O)Cc2ccccc2)CC1 | inactive
25 | CC12CCC(=O)N1C(C(=O)N1CCN(S(=O)(=O)c3ccc(Br)cc3Cl)CC1)CS2 (stereo not given) | inactive
26 | Cc1sc2nc3ccc(NCc4ccco4)nn3c(=O)c2c1C | inactive
27 | CCC(=O)Nc1c(C#N)c2nc3ccccc3nc2n1-c1ccc(C)cc1 | inactive
28 | C=CCn1nc([N+](=O)[O-])nc1Sc1cccc2cccnc12 | 39.8 µM (active)
29 | Cc1cccc(N(C(=O)c2nsc(Cl)c2Cl)C(C(=O)NC2CCCC2)c2ccc(O)cc2)c1C (stereo not given) | 17.8 µM (active)
30 | CC(=O)Oc1ccc2cc(-c3ccccc3)c(=O)oc2c1 | inactive
